{
  "source": "PubChem BioAssay AID651551",
  "about": "(Sanford-Burnham Center for Chemical Genomics, 2012)",
  "data": [
    {"target": "PEG-3 (UniProt Q6IN02)", "assay": "GAPDH versus PEG-3 reporter suppression – cell-based, luminescence, counter-screen for PEG-3 promoter inhibitor project, SAR follow-up (AID 651551)", "conditions": "HeLa PEG-Prom / GAPDH luciferase reporter, 6 or 24 h, run 2, 24 h; at 99 µM (top of the series)", "units": {"inhibition % (higher = more inhibition)": "%"}, "values": [
      {"smiles": "COc1ccc(Cl)cc1Nc1nc(-c2sc(NC(=O)c3ccccc3)nc2C)cs1", "inhibition % (higher = more inhibition)": 76.3},
      {"smiles": "CCn1nc(C(=O)Nc2nc(-c3ccccn3)cs2)c2ccccc2c1=O", "inhibition % (higher = more inhibition)": 53.3},
      {"smiles": "Cc1cc(NC(=O)c2cccc(C)c2C)n(-c2nc3ccccc3[nH]2)n1", "inhibition % (higher = more inhibition)": 24},
      {"smiles": "CCCn1nc(C(=O)Nc2nc3ccccc3s2)c2ccccc2c1=O", "inhibition % (higher = more inhibition)": 18.4},
      {"smiles": "Cc1nc(NC(=O)c2ccccc2)sc1-c1csc(Nc2ccccc2)n1", "inhibition % (higher = more inhibition)": 63.3},
      {"smiles": "COCCCNC(=O)c1ccc(Cn2c(=O)c3ccccc3n(Cc3ccccc3C#N)c2=O)cc1", "inhibition % (higher = more inhibition)": 54.9},
      {"smiles": "O=C(Nc1nc(-c2ccccc2)cs1)c1nn(-c2ccccc2)c(=O)c2ccccc12", "inhibition % (higher = more inhibition)": 21.2},
      {"smiles": "Cc1cc(NC(=O)c2ccccc2)n(-c2nc3ccccc3[nH]2)n1", "inhibition % (higher = more inhibition)": -13.6},
      {"smiles": "CCCn1nc(C(=O)Nc2nc(-c3ccccn3)cs2)c2ccccc2c1=O", "inhibition % (higher = more inhibition)": 44.6},
      {"smiles": "COc1ccc(-n2nc(C(=O)NCC(=O)Nc3cccc(OC)c3)c3ccccc3c2=O)cc1", "inhibition % (higher = more inhibition)": 21.2},
      {"smiles": "Cc1cc(NC(=O)c2ccccc2C(F)(F)F)n(-c2nc3ccccc3[nH]2)n1", "inhibition % (higher = more inhibition)": 91.9},
      {"smiles": "Cc1nc(NC(=O)c2ccccc2)sc1-c1csc(Nc2ccccc2Cl)n1", "inhibition % (higher = more inhibition)": -54.5},
      {"smiles": "COc1ccc(-n2nc(C(=O)NCC(=O)Nc3cc(OC)c(OC)c(OC)c3)c3ccccc3c2=O)cc1OC", "inhibition % (higher = more inhibition)": 40.8},
      {"smiles": "CCCn1nc(C(=O)Nc2nc(-c3ccncc3)cs2)c2ccccc2c1=O", "inhibition % (higher = more inhibition)": 40.8},
      {"smiles": "COc1ccc(-n2nc(C(=O)NCC(=O)Nc3ccc(OC)c(OC)c3)c3ccccc3c2=O)cc1", "inhibition % (higher = more inhibition)": 35.2},
      {"smiles": "CCn1cc(C(=O)NCc2ccco2)c(=O)c2cc(S(=O)(=O)N3CCCC3)ccc21", "inhibition % (higher = more inhibition)": 24},
      {"smiles": "Cc1cc(NC(=O)c2ccccc2)n(-c2nc3ccccc3n2C)n1", "inhibition % (higher = more inhibition)": 12.8},
      {"smiles": "Cc1cc(NC(=O)c2ccccc2C)n(-c2nc3ccccc3[nH]2)n1", "inhibition % (higher = more inhibition)": 11.5},
      {"smiles": "O=C(Nc1nccs1)c1nn(-c2ccccc2)c(=O)c2ccccc12", "inhibition % (higher = more inhibition)": 49.2},
      {"smiles": "COc1ccccc1Nc1nc(-c2sc(NC(=O)c3ccco3)nc2C)cs1", "inhibition % (higher = more inhibition)": 10},
      {"smiles": "O=C(Nc1nc2ccccc2s1)c1nn(-c2ccccc2)c(=O)c2ccccc12", "inhibition % (higher = more inhibition)": -4.01},
      {"smiles": "Cc1ccc(Cl)cc1Nc1nc(-c2sc(NC(=O)c3ccco3)nc2C)cs1", "inhibition % (higher = more inhibition)": 1.6},
      {"smiles": "Cc1nc(NC(=O)c2ccccc2)sc1-c1csc(Nc2cccc(Cl)c2C)n1", "inhibition % (higher = more inhibition)": -15.2}
    ]}
  ]
}
